The target in test [1] is Peroxisome proliferator-activated receptor delta (Homo sapiens) (UniProt Q03181). In words: qHTS assay to identify small molecule agonists of the peroxisome proliferator-activated receptor delta (PPARd) signaling pathway (AID 743212; calls by dose curve;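 note: HEK293H cells with PPARd UAS beta-lactamase reporter GeneBLAzer system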). Put shortly: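 Beta-lactamase reporter read by fluorescence (LiveBLAzer B/G FRET, 2 h, room temperature). Test agents, in DMSO, incubated at 37 C with PPARd-bla HEK293H cells.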
(In general: Quantitative high-throughput screening tests each substance at several concentrations.)

Test [2] in a line: qHTS assay to identify small molecule antagonists of the peroxisome proliferator-activated receptor delta (PPARd) signaling pathway - cell viability counter screen (AID 743213). Note: nearly all actives have a fitted effect of over 50% in size. Put shortly: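 CellTiter-Glo was added to PPARd-bla HEK293H wells following 17 h compound treatment in the presence of 300 nM L165041. Luminescence was recorded after 30 min at room temperature.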
For test [3], the target named is Peroxisome proliferator-activated receptor delta (Homo sapiens) (UniProt Q03181). As to the kind of experiment: qHTS assay to identify small molecule antagonists of the peroxisome proliferator-activated receptor delta (PPARd) signaling pathway (AID 743215; active = well fitted inhibition curve with a large enough effect in the signal ratio in the repeat runs, not every such curve was filed as active; the % refers to the signal ratio;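 note: cells stimulated with agonist L165041 at 300 nM final during compound exposure; series mostly up to about 62 µM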). Put shortly:
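Fluorescence from cleaved LiveBLAzer B/G FRET substrate (2 h, room temperature) reports PPARd-driven beta-lactamase in HEK293H UAS-bla cells. Cells had been treated 17 h at 37 C with compound plus 300 nM final L165041.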

A short description of test [4]: qHTS assay to identify small molecule antagonists of the farnesoid-X-receptor (FXR) signaling pathway - cell viability counter screen (AID 743221; active = well fitted cell-killing curve with a large enough effect in the repeat runs, not every such curve was filed as active; note: nearly all actives have a fitted effect of over 50% in size). Summed up: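 Quantitative HTS of the Tox21 10K library run in parallel with the beta-lactamase reporter read. HEK 293T cells carrying a UAS-driven bla reporter got compound and 50 uM CDCA (final) for 16 h; ATP-based luminescence followed.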

The target in test [5] is Vitamin D3 receptor (Homo sapiens) (UniProt P11473). As to the kind of experiment: qHTS assay to identify small molecule agonists of the vitamin D receptor (VDR) signaling pathway (AID 743222; calls by dose curve). Put shortly:
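Following 4 h attachment at 37C, VDR-bla cells (2,000 per well) received DMSO-dissolved compounds or controls. After 16 h incubation, LiveBLAzer B/G FRET substrate was added and fluorescence read 2 h later at room temperature.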

The target is the same in test [6]. In words: qHTS assay to identify small molecule antagonists of the vitamin D receptor (VDR) signaling pathway (AID 743223; active = well fitted inhibition curve with a large enough effect in the signal ratio in the repeat runs, not every such curve was filed as active; the % refers to the signal ratio). Summed up:
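Fluorescence from LiveBLAzer B/G FRET substrate, read after 2 h at room temperature, reflects beta-lactamase reporter activity in VDR-bla cells treated 16 h at 37C with compounds and agonist 1alpha,25-dihydroxyvitamin D3 (3 nM final).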

The nature of test [7]: qHTS assay to identify small molecule agonists of the vitamin D receptor (VDR) signaling pathway - cell viability counter screen (AID 743224). Note: series mostly up to about 63 µM; nearly all actives have a fitted effect of over 50% in size. Put shortly: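 In parallel with the bla FRET readout, cytotoxicity toward VDR-bla cells after 16 h compound exposure was assessed by CellTiter-Glo, with luminescence recorded after a 30 min room-temperature incubation.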
The nature of test [8]: qHTS assay to identify small molecule antagonists of the vitamin D receptor (VDR) signaling pathway - cell viability counter screen (AID 743225). Note: nearly all actives have a fitted effect of over 50% in size. Put shortly: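 Cells (VDR-UAS-bla HEK 293T) are plated, rested 4 h at 37C, dosed with compound and 3 nM final 1-alpha,25-dihydroxy vitamin D3, and incubated 16 h. Viability is taken from CellTiter-Glo luminescence in the reporter wells.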

Test [9] can be described thus: qHTS assay to identify small molecule agonists of the NFkB signaling pathway (AID 1159509; active = well fitted curve in the direction sought with a large enough effect in the signal ratio in the repeat runs, not every such curve was filed as active; the % refers to the signal ratio; note: series mostly up to about 61 µM). Put shortly: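 Beta-lactamase reporter assay run in quantitative high-throughput format on an NF-kB-responsive ME-180 line, with 5 hr compound treatment and a FRET-based blue/green fluorescence readout.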
The nature of test [10]: qHTS assay to identify small molecule agonists of the NFkB signaling pathway - cell viability counter screen (AID 1159515; calls by dose curve; note: series mostly up to about 61 µM; nearly all actives have a fitted effect of over 55% in size). Summed up:
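Plate 2,000 NFkB-bla ME-180 cells/well; incubate overnight. Add compounds, 5 hr at 37 C. Add FRET substrate, 1.5 hr RT. Add CellTiter-Glo, 30 min RT; read luminescence.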

The nature of test [11]: qHTS assay to identify small molecule agonists of the endoplasmic reticulum stress response signaling pathway (AID 1159516; active = well fitted activation curve with a large enough effect in the signal ratio in the repeat runs, not every such curve was filed as active; the % refers to the signal ratio). Summed up:
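Beta-lactamase expression from the ER stress response element in HeLa reporter cells is quantified with the LiveBLAzer B/G FRET substrate, read at 405 nm excitation after 2 hr at room temperature, following 5 hr compound treatment at 37 C.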

The nature of test [12]: qHTS assay to identify small molecule antagonists of the retinoid-related orphan receptor gamma (ROR-gamma) signaling pathway - cell viability counter screen (AID 1159520). Note: nearly all actives have a fitted effect of over 50% in size. Summed up:
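Tet-on ROR gamma CHO cells (1,000/well) were plated 4 hr, given compounds in DMSO for 2 hr at 37 C, then induced with 1 uM final doxycycline for 16 hr. Viability was read as ATP by CellTiter-Glo luminescence after 30 min.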

Test [13] has as its target Nuclear receptor ROR-gamma (Homo sapiens) (UniProt P51449). In words: qHTS assay to identify small molecule antagonists of the retinoid-related orphan receptor gamma (ROR-gamma) signaling pathway (AID 1159521). Put shortly:
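RORγ antagonism is scored from reduced reporter luminescence in Tet-on CHO cells. Induction used 1 uM final doxycycline hyclate for 16 h at 37 C, following a 2 h compound exposure.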

The nature of test [14]: qHTS assay to identify small molecule agonists of the AP-1 signaling pathway - cell viability counter screen (AID 1159525; calls by dose curve; note: nearly all actives have a fitted effect of over 55% in size). Summed up: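 Each titration point was normalised to DMSO and tetra n-octyl ammonium bromide controls. The read was Cell Titer Glo luminescence after 30 min at RT, following 5 h compound exposure of ME-180 AP-1-bla cells at 37 °C.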
A short description of test [15]: qHTS assay to identify small molecule agonists of the AP-1 signaling pathway (AID 1159526; calls by dose curve).
Test [16] can be described thus: qHTS assay to identify small molecule agonists of the farnesoid-X-receptor (FXR) signaling pathway - cell viability counter screen (AID 743218). Note: nearly all actives have a fitted effect of over 45% in size. Put shortly: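 Readout: CellTiter-Glo luminescence, 30 min RT, multiplexed after the FXR-bla FRET reading. HEK 293T FXR-UAS-bla cells received compound 5 h post-plating and were incubated 16 h at 37 C.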
A short description of test [17]: qHTS assay to identify small molecule agonists of the peroxisome proliferator-activated receptor delta (PPARd) signaling pathway - cell viability counter screen (AID 743211). Note: nearly all actives have a fitted effect of over 55% in size. Put shortly: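 Viability of GeneBLAzer PPARd UAS-bla HEK293H cells was assessed after 17 h compound incubation at 37C, using CellTiter-Glo reagent added after the reporter read and luminescence recorded 30 min later.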

Test [18] has as its target Bile acid receptor (Homo sapiens) (UniProt Q96RI1). In words: qHTS assay to identify small molecule agonists of the farnesoid-X-receptor (FXR) signaling pathway (AID 743220; active = well fitted activation curve with a large enough effect in the signal ratio in the repeat runs, not every such curve was filed as active; the % refers to the signal ratio; note: potency is the fitted concentration of half-maximal effect). Summed up:
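FXR-UAS-bla HEK 293T cells carrying a UAS-driven beta-lactamase reporter were plated for 5 h at 37C/5% CO2, then exposed to DMSO-dissolved Tox21 10K compounds for 16 h at 37C. A LiveBLAzer B/G FRET substrate was loaded for 2 h at room temperature before fluorescence reading.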

Test [19] has the same target. As to the kind of experiment: qHTS assay to identify small molecule antagonists of the farnesoid-X-receptor (FXR) signaling pathway (AID 743217; active = well fitted inhibition curve with a large enough effect in the signal ratio in the repeat runs, not every such curve was filed as active; the % refers to the signal ratio). Summed up: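 FRET fluorescence after 2 h room-temperature LiveBLAzer loading gives the readout. Prior step: FXR-bla HEK 293T cells, seeded and incubated 5 h, received test compounds plus 50 uM final CDCA for 16 h at 37 °C.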

Test [20] is described as follows: qHTS assay to identify small molecule agonists of the endoplasmic reticulum stress response signaling pathway - cell viability counter screen (AID 1159517; calls by dose curve; note: nearly all actives have a fitted effect of over 50% in size; note: potency is the fitted concentration of half-maximal effect). Summed up:
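Cytotoxicity of test compounds toward ESRE-bla HeLa cells was assessed after 5 hr exposure. The luminescent CellTiter-Glo signal was measured 30 min after reagent addition.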

Data on twelve molecules can be found in PubChem BioAssay (Tox21).

Results filed as inconclusive are left out. Calls of active or inactive are those of the source. Unless noted, calls come from the whole dose curve; as a rule, active = well fitted curve in the direction sought with a large enough effect in the repeat runs; inconclusive = weak or mixed curves; inactive = no such curve, though single readings can be large; an effect the other way counts as inactive or inconclusive.

Chain of Vitamin D3 receptor (Homo sapiens) (P11473 whole entry, looked up): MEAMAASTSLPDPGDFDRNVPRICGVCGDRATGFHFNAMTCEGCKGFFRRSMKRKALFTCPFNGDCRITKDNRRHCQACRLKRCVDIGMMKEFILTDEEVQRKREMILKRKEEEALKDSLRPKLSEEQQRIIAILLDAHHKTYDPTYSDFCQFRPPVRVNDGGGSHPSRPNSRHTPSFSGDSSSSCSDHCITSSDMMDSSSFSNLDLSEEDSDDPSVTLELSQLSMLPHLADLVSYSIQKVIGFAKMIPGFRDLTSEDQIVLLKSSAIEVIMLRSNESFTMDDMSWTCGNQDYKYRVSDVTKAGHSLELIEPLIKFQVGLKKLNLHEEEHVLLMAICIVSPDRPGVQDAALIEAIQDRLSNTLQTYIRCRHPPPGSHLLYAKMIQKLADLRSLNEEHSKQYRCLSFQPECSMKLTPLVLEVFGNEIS
Chain of Bile acid receptor (Homo sapiens) (Q96RI1 whole entry, looked up): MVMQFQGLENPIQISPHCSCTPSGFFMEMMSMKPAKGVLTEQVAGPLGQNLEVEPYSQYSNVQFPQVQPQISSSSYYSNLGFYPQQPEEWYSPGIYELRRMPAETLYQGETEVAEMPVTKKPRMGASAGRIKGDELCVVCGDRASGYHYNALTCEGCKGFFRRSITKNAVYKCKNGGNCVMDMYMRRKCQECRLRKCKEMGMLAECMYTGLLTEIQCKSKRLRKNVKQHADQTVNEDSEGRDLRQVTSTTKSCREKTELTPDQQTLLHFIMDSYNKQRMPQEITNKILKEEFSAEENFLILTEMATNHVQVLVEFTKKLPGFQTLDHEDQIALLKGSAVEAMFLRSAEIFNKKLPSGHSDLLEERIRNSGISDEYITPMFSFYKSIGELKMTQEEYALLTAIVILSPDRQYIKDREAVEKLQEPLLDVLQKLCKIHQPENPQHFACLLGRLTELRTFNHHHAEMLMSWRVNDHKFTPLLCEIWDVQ
Chain of Peroxisome proliferator-activated receptor delta (Homo sapiens) (Q03181 whole entry, looked up): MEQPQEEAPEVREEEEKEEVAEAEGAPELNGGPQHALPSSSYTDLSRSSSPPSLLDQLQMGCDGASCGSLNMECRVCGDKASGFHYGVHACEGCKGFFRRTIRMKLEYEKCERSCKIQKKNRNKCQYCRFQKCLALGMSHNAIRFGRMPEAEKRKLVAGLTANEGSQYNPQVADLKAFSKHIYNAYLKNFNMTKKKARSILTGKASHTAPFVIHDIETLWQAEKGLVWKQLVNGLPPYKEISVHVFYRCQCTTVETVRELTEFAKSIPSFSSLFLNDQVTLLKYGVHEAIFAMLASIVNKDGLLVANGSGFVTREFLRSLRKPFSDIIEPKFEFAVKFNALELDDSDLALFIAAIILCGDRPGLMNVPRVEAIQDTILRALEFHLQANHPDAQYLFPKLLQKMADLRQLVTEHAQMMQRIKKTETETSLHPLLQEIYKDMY

On to `CCN(CC)CC(=O)Nc1c(C)cccc1C(=O)OC`, for which the result in test [1], in test [5], in test [6], in test [9] and in test [15] was inactive. Besides, the Potency result in [2], in test [3], in test [4], in test [7], in [8] and in [10] was “inactive” in each case. For the same molecule, the Potency result in [11], in [12], in test [13] and in test [14] was “inactive” throughout.

Consider `O=C1OC[C@H](Cc2cccc(O)c2)[C@H]1Cc1cccc(O)c1`, for which the molecule was called inactive in [1], in test [9] and in [15]. Further, the Potency result in test [2], in test [16], in [4], in test [8], in [10] and in test [11] was “inactive” throughout. Further, the Potency entry in [12], in test [13] and in test [14] was “inactive” each time.

Regarding `c1ccc(CCCc2ccncc2)cc1`, the Potency result in test [17], in test [2], in test [16], in [4], in [7] and in test [8] was “inactive” in each case. Also, the Potency result in test [10], in test [11], in test [12] and in [14] was “inactive” each time. Further, the result in [1], in [9] and in test [15] was inactive. The Potency in test [18] was 49 µM (active).

On to `CC(C)Cc1ccc(CC(=O)O)cc1`, for which the Potency entry in test [17], in test [16], in test [4], in test [8], in test [10] and in [11] was “inactive” throughout. The Potency result in test [12], in test [13] and in [14] was “inactive” each time. In addition, the molecule was classed as inactive in [1], in test [19], in test [5], in test [6] and in [9].

Consider `O=C(Oc1ccccc1)c1ccc2ccccc2c1O`, for which the outcome in test [1], in test [5], in test [6], in test [9] and in [15] was inactive. Besides, the Potency entry in test [2], in test [3], in [16], in [8], in [10] and in test [11] was “inactive” each time. Besides, the Potency result in [12], in [13] and in test [14] was “inactive” in each case.

Regarding `CC(C)COC(=O)COc1cc(Cl)c(Cl)cc1Cl`, the molecule was called inactive in test [1], in [9] and in test [15]. For the same molecule, the Potency entry in test [2], in test [16], in [4], in test [7], in test [8] and in test [10] was “inactive” in each case. Also, the Potency entry in [11], in test [12], in test [13] and in test [14] was “inactive” throughout.

As for `CCN(CC)CCOC(=O)C(c1ccccc1)c1ccccc1`, the molecule was called inactive in test [1], in [19], in test [5], in test [9] and in test [15]. Further, the Potency entry in [16], in test [4], in [7], in test [8], in [10] and in [11] was “inactive” each time. Moreover, the Potency entry in test [12], in [13] and in [14] was “inactive” throughout.

Take `O=[N+]([O-])c1ccc2ncccc2c1`: the outcome in test [1], in test [19], in test [5], in test [6], in test [9] and in test [15] was inactive. Moreover, the Potency entry in [2], in [18], in test [4], in test [7], in test [8] and in test [10] was “inactive” in each case. For the same molecule, the Potency result in [11], in [12] and in test [14] was “inactive” in each case.

`COC(=O)c1sccc1S(N)(=O)=O`: the Potency result in test [17], in test [2], in test [16], in test [4], in test [7] and in test [8] was “inactive” each time. Also, the Potency result in test [10], in test [20], in [12], in test [13] and in test [14] was “inactive” throughout. Moreover, the result in [1], in [19], in test [5], in test [6], in test [9] and in test [15] was inactive.

For the molecule `NC(=O)CCCCC(N)=O`, the Potency entry in test [17], in [2], in test [3], in test [16], in test [4] and in [7] was “inactive” each time. Also, the Potency result in test [8], in test [10], in test [20], in test [12], in test [13] and in test [14] was “inactive” in each case. Also, the molecule was called inactive in test [1], in test [5], in test [6], in test [9] and in [15].

With `Nc1c(Cl)cc(Cl)cc1[N+](=O)[O-]`, the result in test [1], in test [9] and in [15] was inactive. For the same molecule, the Potency entry in test [2], in test [16], in test [4], in test [7], in test [8] and in test [10] was “inactive” each time. The Potency result in test [11], in test [12] and in test [14] was “inactive” throughout.

Regarding `CC1CCC(C(C)CS)CC1S` (stereo not drawn), the Potency entry in [17], in test [2], in [3], in [16], in [4] and in [7] was “inactive” each time. The Potency result in [8], in test [10], in [12], in test [13] and in test [14] was “inactive” each time. Further, the molecule was classed as inactive in [1], in [5], in test [9] and in test [15]. In addition, the Potency in test [20] was 19.5 µM (active).
